The source of these data is PubChem BioAssay.

Calls of active or inactive are those of the source. Unless noted, how the calls were made is not given here.

Assay [1] is described as follows: anti-His antibody binders, primary screen, artefact control for SMM control protein annotation, biochemical, small-molecule microarray, 635 nm fluorescence (AID 1128).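 Further: score merges feature fluorescence with signal-to-noise for each printed compound spot.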 Particulars: anti-His Alexa647 antibody binding, higher = more signal.
Assay [2] deals with Human papillomavirus type 1a E7 protein (residues 1-88). Briefly: HPV1a E7 small-molecule binders, primary screen, biochemical, small-molecule microarray, residues 1-88, 635 nm (AID 1129). Particulars: small-molecule microarray binding, fluorescence 635 nm; higher = more signal.
Assay [3] concerns the target Focal adhesion kinase 1 (Homo sapiens) (UniProt Q05397). Briefly: small-molecule microarray binders of FAK, primary screen, biochemical, 635/667 nm fluorescence, BSA, DTT (AID 1130).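 Further: composite of spot emission at 667 nm and signal to noise over triplicate slides.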 Particulars: PTK2 binding, 635 nm fluorescence, higher = more signal.
Assay [4] relates to Fibrinogen (Alexa647-labelled). Briefly: fibrinogen binders on compound microarrays, profiling panel, artefact control for SMM control-protein annotation, biochemical, small-molecule microarray, 635/667 nm fluorescence (AID 1131).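 Further: z-score merges 667 nm fluorescence with per-spot signal-to-noise over triplicate slides.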 The settings on record: fibrinogen-A647 binding fluorescence, higher = more signal.
Assay [5] has as its target Follistatin (Homo sapiens) (UniProt P19883). Put plainly: follistatin binders on small-molecule microarrays, primary screen, biochemical, small-molecule microarray, 635/667 nm fluorescence (AID 1132). Particulars: FST binding, 635 nm fluorescence, higher = more signal.
Assay [6] deals with Fibroblast growth factor 2 (Homo sapiens) (UniProt P09038). Briefly: FGF2 binders on small-molecule microarrays, primary screen, biochemical, small-molecule microarray, 635/667 nm fluorescence (AID 1133). The settings on record: small-molecule microarray binding, FGF2, fluorescence 635/667; higher = more signal.
Sequence of Fibroblast growth factor 2 (Homo sapiens) (P09038 whole entry, looked up): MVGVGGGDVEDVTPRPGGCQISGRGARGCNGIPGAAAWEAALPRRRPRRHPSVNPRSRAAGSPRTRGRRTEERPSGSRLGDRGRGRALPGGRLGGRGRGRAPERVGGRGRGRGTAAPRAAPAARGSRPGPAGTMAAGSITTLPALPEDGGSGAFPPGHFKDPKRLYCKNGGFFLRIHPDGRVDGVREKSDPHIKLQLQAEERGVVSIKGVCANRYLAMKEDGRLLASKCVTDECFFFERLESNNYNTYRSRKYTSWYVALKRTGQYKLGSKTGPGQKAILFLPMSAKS
A short description of assay [7]: mitochondrial membrane potential change in A549 cells, profiling panel, cell-based, JC-1 fluorescence, basal, 24 h, 100 nL (AID 1138).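 Further: A549 lung adenocarcinoma cells under basal conditions with no added stimulus; test concentration not given here.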 The settings on record: higher = more signal.
A further assay relates to Lefty1. Put plainly: Lefty1 binders on small-molecule microarrays, primary screen, biochemical, small-molecule microarray, 635/667 nm fluorescence (AID 1139). Particulars: small-molecule microarray binding, fluorescence 635/667; higher = more signal.
Assay [8] concerns wheat germ agglutinin (Triticum aestivum), Alexa647-labelled. Briefly: wheat germ agglutinin binders on compound microarrays, profiling panel, artefact control for SMM control-protein annotation, biochemical, small-molecule microarray, 635/667 nm fluorescence (AID 1140).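 Further: score merges 667 nm feature emission with signal to noise over triplicate slides.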 Particulars: WGA-A647 binding, 635 nm fluorescence, higher = more signal.
Assay [9] deals with Luciferin 4-monooxygenase (Photinus pyralis) (UniProt P08659). Put plainly: firefly luciferase enzyme inhibitors, primary screen, biochemical, luminescence, purified enzyme, 2006 set (AID 1141).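 Further: cell-free assay with purified firefly luciferase at 100 ng per well in PBS; test concentration not given here.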 Particulars: SteadyGlo luminescence, 30 min, higher = more signal, called active from +8 up or from −8 down.
Sequence of Luciferin 4-monooxygenase (Photinus pyralis) (P08659 whole entry, looked up): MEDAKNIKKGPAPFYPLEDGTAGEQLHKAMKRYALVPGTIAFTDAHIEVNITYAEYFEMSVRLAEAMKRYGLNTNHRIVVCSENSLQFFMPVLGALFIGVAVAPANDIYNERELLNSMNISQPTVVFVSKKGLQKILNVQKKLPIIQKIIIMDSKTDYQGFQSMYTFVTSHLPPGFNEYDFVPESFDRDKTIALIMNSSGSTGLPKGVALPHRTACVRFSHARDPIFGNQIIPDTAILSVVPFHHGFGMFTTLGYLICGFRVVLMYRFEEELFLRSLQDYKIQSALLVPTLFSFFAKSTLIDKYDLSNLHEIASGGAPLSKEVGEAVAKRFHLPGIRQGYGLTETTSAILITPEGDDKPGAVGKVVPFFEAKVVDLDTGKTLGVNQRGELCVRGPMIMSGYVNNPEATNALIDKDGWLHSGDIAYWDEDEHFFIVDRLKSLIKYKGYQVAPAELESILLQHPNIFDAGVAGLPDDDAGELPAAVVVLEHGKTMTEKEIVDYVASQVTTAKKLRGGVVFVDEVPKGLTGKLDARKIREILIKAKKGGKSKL
The subject of assay [10] is Wnt5a (protein binding on small-molecule microarray). Put plainly: Wnt5a binders on small-molecule microarray, primary screen, biophysical, 635/667 nm fluorescence (AID 1142).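 Further: fluorescence read at 667 nm with signal to noise per printed feature.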 The settings on record: 635 nm fluorescence, higher = more signal.
Assay [11] is described as follows: cell viability in Huh7 cells, primary screen, cytotoxicity control for HCV replication inhibitor project, CellTiter-Glo luminescence, basal, 48 h (AID 1143).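 Further: Huh7 hepatoma cells carrying a hepatitis C replication reporter with no stimulus; test concentration not given here.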 Particulars: Huh7 HCV replicon, higher = more signal, called active from +8 up or from −8 down. In general terms: ATP-based viability assays read luminescence as a measure of living cells.
Assay [12] can be described thus: P. aeruginosa biofilm formation inhibitors, primary screen, PAO1 strain, BacTiter-Glo luminescence, LB-PBS (AID 1144). Particulars: 12 h, higher = more signal.
Assay [13] can be described thus: CREB reporter modulators without forskolin, primary screen, cell-based, PC12, CRE-LacZ reporter, unstimulated (AID 1145). The settings on record: no forskolin, luminescence, 4.5 h, higher = more signal, called active from +8 up or from −8 down.
Assay [14] in a line: CREB reporter modulators under forskolin, primary screen, cell-based, PC12, CRE-LacZ reporter, forskolin-stimulated (AID 1146).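 Further: PC12 cells with 6xCRE LacZ reporter stimulated by forskolin 10 µM; beta-galactosidase reporter signal reflecting CREB driven transcription.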 Particulars: luminescence, 4.5 h, higher = more signal, called active from +8 up or from −8 down.
In assay [15] the target is Streptavidin (Streptomyces avidinii) (UniProt P22629). Put plainly: streptavidin binders on small-molecule microarray, primary screen, artefact control for SMM compound annotation, biophysical, 635/667 nm fluorescence (AID 1147).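 Further: signal reflects streptavidin binding to arrayed compounds as a control protein.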 Particulars: streptavidin binding, higher = more signal.
Sequence of Streptavidin (Streptomyces avidinii) (P22629 whole entry, looked up): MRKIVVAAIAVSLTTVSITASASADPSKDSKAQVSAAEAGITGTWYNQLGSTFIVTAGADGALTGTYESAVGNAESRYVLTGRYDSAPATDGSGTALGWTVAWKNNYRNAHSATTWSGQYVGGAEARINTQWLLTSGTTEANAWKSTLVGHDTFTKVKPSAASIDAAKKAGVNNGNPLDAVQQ
Assay [16] is described as follows: small-molecule binders of probe aInhba, primary screen, biochemical, small-molecule microarray, 635/667 nm fluorescence (AID 1148).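 Further: score merges 667nm spot fluorescence with signal-to-noise for antibody binding to printed compounds.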 Particulars: higher = more signal.
Assay [17] deals with Torsin-1A (Homo sapiens) (UniProt O14656). Briefly: torsin A binders from cell lysate, primary screen, small-molecule microarray, wild-type, 635/667 nm (AID 1149). The settings on record: COS7 hTOR1A-WT lysate, 635 nm fluorescence, higher = more signal.
Sequence of Torsin-1A (Homo sapiens) (O14656 whole entry, looked up): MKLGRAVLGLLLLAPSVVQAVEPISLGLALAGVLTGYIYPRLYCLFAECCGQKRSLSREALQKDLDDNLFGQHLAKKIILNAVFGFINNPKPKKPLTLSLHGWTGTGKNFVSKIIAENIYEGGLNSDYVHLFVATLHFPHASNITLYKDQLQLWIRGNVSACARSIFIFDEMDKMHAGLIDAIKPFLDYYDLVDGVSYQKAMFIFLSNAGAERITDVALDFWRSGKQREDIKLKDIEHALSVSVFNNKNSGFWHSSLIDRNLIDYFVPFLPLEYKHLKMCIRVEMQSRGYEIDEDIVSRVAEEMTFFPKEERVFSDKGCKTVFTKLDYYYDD
The target is the same in assay [18]. Put plainly: small-molecule binders of mutant TOR1A in lysate, primary screen, cell lysate, small-molecule microarray, COS7 lysate, 635/667 nm fluorescence (AID 1150).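 Further: score pools 667 nm emission and signal to noise measuring lysate protein binding.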 Particulars: COS7 hTOR1A mutant lysate, 635 nm fluorescence, higher = more signal.
Assay [19] concerns Sonic hedgehog protein (Shh). Put plainly: small-molecule binders of Shh protein, primary screen, biochemical, small-molecule microarray, 635/667 nm fluorescence (AID 1151).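 Further: Shh protein binding to compounds spotted on small-molecule microarray slides; score combines spot fluorescence intensity with signal-to-noise across triplicate slides.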 The settings on record: small-molecule microarray binding, 635 nm fluorescence; higher = more signal.

Sequence of Focal adhesion kinase 1 (Homo sapiens) (Q05397 whole entry, looked up): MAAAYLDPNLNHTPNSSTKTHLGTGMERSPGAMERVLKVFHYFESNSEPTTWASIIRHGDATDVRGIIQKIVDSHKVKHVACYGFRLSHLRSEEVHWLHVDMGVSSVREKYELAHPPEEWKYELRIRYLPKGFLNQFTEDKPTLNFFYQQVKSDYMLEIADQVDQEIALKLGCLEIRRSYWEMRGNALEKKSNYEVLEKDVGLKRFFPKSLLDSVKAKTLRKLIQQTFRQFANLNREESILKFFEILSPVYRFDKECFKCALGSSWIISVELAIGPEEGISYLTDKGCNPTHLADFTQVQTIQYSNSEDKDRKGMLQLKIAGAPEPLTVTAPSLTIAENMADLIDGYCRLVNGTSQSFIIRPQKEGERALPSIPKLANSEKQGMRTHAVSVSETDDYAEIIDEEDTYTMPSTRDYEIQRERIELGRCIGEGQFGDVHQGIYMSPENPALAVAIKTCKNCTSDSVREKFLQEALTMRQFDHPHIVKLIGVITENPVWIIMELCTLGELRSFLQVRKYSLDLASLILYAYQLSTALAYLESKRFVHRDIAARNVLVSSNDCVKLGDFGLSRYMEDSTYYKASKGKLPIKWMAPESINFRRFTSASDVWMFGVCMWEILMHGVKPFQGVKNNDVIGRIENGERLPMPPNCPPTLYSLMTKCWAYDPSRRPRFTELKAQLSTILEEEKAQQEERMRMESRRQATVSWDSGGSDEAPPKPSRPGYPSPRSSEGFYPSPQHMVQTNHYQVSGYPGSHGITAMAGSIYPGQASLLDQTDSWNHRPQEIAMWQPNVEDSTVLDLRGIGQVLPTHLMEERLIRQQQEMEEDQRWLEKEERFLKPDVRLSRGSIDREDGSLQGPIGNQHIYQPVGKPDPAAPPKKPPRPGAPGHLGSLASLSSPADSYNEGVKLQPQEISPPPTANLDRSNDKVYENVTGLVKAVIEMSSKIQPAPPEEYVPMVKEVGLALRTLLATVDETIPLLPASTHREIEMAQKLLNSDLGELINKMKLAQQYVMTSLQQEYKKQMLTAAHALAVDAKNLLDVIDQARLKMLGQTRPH
Sequence of Follistatin (Homo sapiens) (P19883 whole entry, looked up): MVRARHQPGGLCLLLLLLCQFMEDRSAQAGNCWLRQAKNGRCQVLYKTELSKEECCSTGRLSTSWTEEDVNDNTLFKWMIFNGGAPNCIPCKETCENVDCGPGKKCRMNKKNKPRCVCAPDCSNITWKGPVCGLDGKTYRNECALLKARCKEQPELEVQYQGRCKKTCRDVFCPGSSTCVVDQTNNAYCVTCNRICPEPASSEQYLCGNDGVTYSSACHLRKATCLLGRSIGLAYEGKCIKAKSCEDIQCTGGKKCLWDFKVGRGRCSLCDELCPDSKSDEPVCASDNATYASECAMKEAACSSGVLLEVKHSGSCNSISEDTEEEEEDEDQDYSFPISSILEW

On to `CC(C)C[C@@H]1NC(=O)[C@@]23C(=O)N[C@@H](Cc4ccccc4)C2[C@H](C)[C@@]2(C)O[C@H]2C3/C=C/C/C=C\CNC(=O)[C@@H](CC(C)C)NC1=O` (stereo not given in full), for which the composite z-score was 0.455 in [1]; 0.409 in assay [2]; -0.0559 in assay [3]; 0.928 in [4]; 0.797 in assay [5]; 0.963 in [6]. In addition, the composite z-score in the assay on Lefty1 is 0.84; in assay [8] it was 0.393; in [10] it was 0.0669; in [15] it was -0.463; in assay [16] it was -0.128; with Torsin-1A (Homo sapiens) [17] it was 0.295. Further, the composite z-score with Torsin-1A (Homo sapiens) [18] turned out to be 0.068; in assay [19], 1.39. Besides, the z-score in [7] is 0.102; in [9] it was -1.23 (inactive); in assay [11], -0.91 (inactive); in [12] it was 0.587 (inactive); in assay [13] it was 2.66 (inactive); in [14] it was 0.158 (inactive).
As to `CN(C)CCCCNC(=O)[C@H]1C[C@H]2C(=O)N[C@@H](Cc3ccccc3)C(=O)N2[C@H]1c1cccc(OCCO)c1`, the composite z-score in [1] was 0.807; in [2], -0.562; in assay [3], -0.0598; in assay [4] it was -0.205; in [5] it was 1.21; in assay [6] it was 0.694. Further, the composite z-score in the assay with Lefty1 is 0.365; in [8], -0.0282; in assay [10], -0.113; in assay [15], -0.203; in assay [16] it was -0.128; with Torsin-1A (Homo sapiens) [17], -0.163. Besides, the composite z-score with Torsin-1A (Homo sapiens) [18] was determined as 0.59; in [19] it was 0.878. For the same compound, the z-score in assay [7] was -0.0938; in assay [9], 0.801 (inactive); in assay [11] it was -0.307 (inactive); in assay [12], -0.584 (inactive); in [13], -1.07 (inactive); in assay [14], -1.16 (inactive).
For `C=CC[C@]1(C(=O)NCCCOC)N=C(c2ccc(OCCCO)cc2)O[C@H]1c1ccccc1`, the composite z-score was 1.19 in assay [1]; 1.21 in assay [2]; 0.0442 in assay [3]; -0.922 in [4]; 1.29 in [5]; -0.9 in [6]. Moreover, the composite z-score in the assay on Lefty1 was -0.689; in assay [8], 0.566; in [10] it was 0.274; in assay [15], -0.0374; in assay [16] it was -0.0986; with Torsin-1A (Homo sapiens) [17], 0.872. For the same compound, the composite z-score with Torsin-1A (Homo sapiens) [18] is 1.37; in assay [19], -1.62. Besides, the z-score in assay [7] was 0.266; in assay [9], 0.436 (inactive); in assay [11], -2.26 (inactive); in [12], -0.747 (inactive); in [13] it was 0.857 (inactive); in assay [14], 0.15 (inactive).
Turning to `CC(C)(C)OC(=O)CC[C@]1(C(N)=O)N=C(c2ccc(OCCCO)cc2)O[C@H]1c1ccccc1CN=[N+]=[N-]`, the composite z-score in assay [1] came to 3.93; in [2], 1.15; in assay [3] it was 0.291; in [4] it was 0.878; in assay [5], 0.421; in [6], 1.44. In addition, the composite z-score in the assay on Lefty1 is -0.512; in assay [8], 0.668; in assay [10], 0.602; in [15], 2; in assay [16], 0.355; in the assay with Torsin-1A (Homo sapiens) [17], 1.57. The composite z-score is 1.1 with Torsin-1A (Homo sapiens) [18] and -0.336 in [19]. Besides, the z-score in [7] was 0.187; in assay [9], -4.65 (inactive); in assay [11], 0.268 (inactive); in [12], 0.201 (inactive); in assay [13], 1.04 (inactive); in assay [14] it was -0.671 (inactive).
`C[C@H]1C2[C@H](Cc3ccccc3)NC(=O)[C@]23C(=O)NCC(=O)N2CCC[C@H]2C(=O)NC/C=C\C/C=C/C3[C@@H]2O[C@]12C` (stereo not given in full): the composite z-score in assay [1] is -0.151; in assay [2], -0.0402; in assay [3] it was -0.258; in assay [4] it was -0.454; in [5], 0.278; in [6], 1.1. For the same compound, the composite z-score in the assay with Lefty1 is 0.0393; in [8] it was -0.121; in [10], 0.0076; in assay [15], -0.744; in assay [16], -0.018; with Torsin-1A (Homo sapiens) [17] it was -0.266. Besides, the composite z-score in the assay with Torsin-1A (Homo sapiens) [18] was -0.618; in [19], 1.2. Also, the z-score was 0.546 in [7]; -1.25 (inactive) in assay [9]; 0.493 (inactive) in assay [11]; 0.716 (inactive) in assay [12]; 0.495 (inactive) in [13]; -0.294 (inactive) in [14].
For the compound `CCOC(=O)C1=C(C(=O)OCC)N(S(=O)(=O)CC[Si](C)(C)C)[C@H](c2ccccc2)CC1`, the composite z-score in [1] was 0.171; in assay [2], 1.17; in assay [3] it was -0.069; in assay [4], 0.837; in assay [5], 0.761; in [6], -0.0502. The composite z-score was determined as 0.566 with Lefty1; 1.1 in assay [8]; 0.263 in assay [10]; 0.955 in assay [15]; 0.131 in assay [16]; 0.454 with Torsin-1A (Homo sapiens) [17]. In addition, the composite z-score with Torsin-1A (Homo sapiens) [18] was 0.476; in assay [19] it was -0.424. In addition, the z-score in assay [7] is 2.54; in assay [9], 1.01 (inactive); in assay [11] it was -4.45 (inactive); in [12] it was 0.338 (inactive); in assay [13], 0.229 (inactive); in [14], 0.207 (inactive).
For `CN1C=C(C(=O)OCCS(C)(=O)=O)C(C(=O)OCCS(C)(=O)=O)=CC(CCCO)=CC1c1ccc(CN2CCCC2)cc1` (stereo not given), the composite z-score in [1] turned out to be 1.29; in [2], 1.26; in assay [3], 0.666; in assay [4], 0.894; in [5], 1.06; in assay [6], 0.546. For the same compound, the composite z-score in the assay on Lefty1 stood at 1.23; in [8], 0.837; in assay [10], 0.531; in assay [15] it was 1.24; in [16], 0.253; in the assay with Torsin-1A (Homo sapiens) [17], 0.244. The composite z-score with Torsin-1A (Homo sapiens) [18] stood at 1.19; in [19] it was 1.06. Also, the z-score in [7] was 3.43; in [9], -2.16 (inactive); in [11], -0.209 (inactive); in [12], 0.356 (inactive); in assay [13] it was 5.05 (inactive); in assay [14], -0.267 (inactive).
As to `C=CCC(OC(C)=O)[C@@H]1[C@@H](N(Cc2cccc3ccccc23)C(=O)c2ccc(C)cc2)c2cc(OCCCO)ccc2N1C(=O)c1ccc2ccccc2n1` (stereo not given in full), the composite z-score in assay [1] is -0.24; in [2], 0.098; in assay [3], 0.348; in assay [4] it was 0.682; in assay [5], 0.584; in assay [6] it was 0.0013. Further, the composite z-score in the assay with Lefty1 is 0.644; in assay [8], 0.391; in assay [10] it was 0.0305; in [15] it was 0.2; in assay [16], 0.0664; with Torsin-1A (Homo sapiens) [17], -0.0107. Moreover, the results for the composite z-score (with Torsin-1A (Homo sapiens) [18]; in assay [19]) were 0.121 and 0.709, respectively. Besides, the z-score in [7] is 0.644; in assay [9] it was -1.05 (inactive); in [11], -0.846 (inactive); in assay [12], -0.106 (inactive); in assay [13], 0.642 (inactive); in [14], 0.154 (inactive).
